Laboratory results as given in PubChem BioAssay.
“And” between values parts separate entries of the source, which are not always exact repeats. Identical values can stand only once. The source made the active and inactive calls.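 Rule for the calls, unless noted: active = compounds whose cell count with miR-34 switched on is under 0.7 times the count with it off; inactive = the rest.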

Assays:
[1] = system: Aerobactin synthetase IucA (Klebsiella pneumoniae); assay: IucA aerobactin synthetase inhibitors, biochemical, Tocris library, absorbance (AID 1345561; call rule not given here;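 note: 100% = enzyme without compound and 0% = no enzyme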); settings: purified IucA enzyme assay, absorbance (OD) read-out; stronger effect = lower value;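 tested at 8 µM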
[2] = sensitizers of A549 cells to miR-34 induction, primary screen, imaging, A549 dox-inducible miR-34, nuclei and caspase counts (AID 1347080); settings: A549 miR-34 inducible, Hoechst nuclei count, 48 h
[3] = viability rescue of complex I mutant cybrids, primary screen, cell-based, galactose medium, ATP luminescence (AID 1645843;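 active = z-score of at least 1.8 in each of two replicates, scored against plate mean and spread of sample wells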;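 note: positive z means more ATP and so rescue of galactose-driven cybrid death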); settings: complex I mutant cybrid cells, 72 h, stronger effect = higher value
[4] = stronger effect = lower value, cell number ratio, induced over uninduced
[5] = measured here: relative caspase fold change +Dox/-Dox
[6] = measured here: total cells with miR-34 induction, stronger effect = lower value
[7] = measured here: total cells without miR-34 induction

| SMILES | remaining activity [1] | fold change [2, 4] | fold change [2, 5] | cell count [2, 6] | cell count [2, 7] | z-score [3] | fold change ([2]; stronger effect = lower value) |
| --- | --- | --- | --- | --- | --- | --- | --- |
| COC(=O)CN1CN(c2ccccc2)C2(CCN(Cc3ccc4ccccc4c3)CC2)C1=O | 120% (inactive) | 0.912 (inactive) | 0.824 | 8960 | 9820 | 0.375 (inactive) | – |
| O=C1Nc2ccccc2C2(CCN(CCc3ccc(C(F)(F)F)cc3)CC2)O1 | 102% (inactive) | 1.06 (inactive) | 0.675 | 4790 | 4500 | -0.66 (inactive) | – |
| Cc1nnc2ccc(-c3cccc(C(F)(F)F)c3)nn12 | 126% (inactive) | – | 0.497 | 9060 | 9940 | 0.155 (inactive) | 0.912 (inactive) |
| CN1Cc2ccccc2[C@@H]2c3cccc4[nH]cc(c34)C[C@H]21 | 114% (inactive) | 0.936 (inactive) | 0.677 | 4560 | 4870 | -0.7 (inactive) | – |
| COC1CCC2NC(C(=O)c3ccccc3)CC2C1 (centres undefined) | 86.6% (inactive) | 1.14 (inactive) | 0.708 | 1500 | 1320 | 0.23 (inactive) | – |
| CN(C)c1ccc(/C=C2\CCCN=C2c2cccnc2)cc1 | 94.5% (inactive) | 0.947 (inactive) | 1.33 | 8030 | 8480 | -0.4 (inactive) | – |
| C[C@H](NC[C@H](O)CP(=O)(O)CC1CCCCC1)c1ccc(Cl)c(Cl)c1 | 121% (inactive) | 0.971 (inactive) | 0.73 | 10100 | 10400 | 0.2 (inactive) | – |
| Cc1ncc(CN2CC=C(c3ccccc3)CC2)c(N)n1 | 92.9% (inactive) | 0.973 (inactive) | 1.21 | 8940 | 9190 | -0.505 (inactive) | – |
| CN1C2CCC1CC(OC(c1ccc(F)cc1)c1ccc(F)cc1)C2 (centres undefined) | 99.4% (inactive) | 1.03 (inactive) | 1.19 | 7710 | 7460 | -0.46 (inactive) | – |
| NC1(c2ccccc2Cl)CCCCC1=O (centres undefined) | 88.2% (inactive) | – | 1.86 | 9020 | 10000 | 1.53 (inactive) | 0.898 (inactive) |
| O=C1CN=C(c2cccc(Br)c2)c2oc3ccccc3c2N1 | 121% (inactive) | 1.01 (inactive) | 1.75 | 2110 | 2080 | -0.285 (inactive) | – |
| CN1CC[C@@H]2CN3CCc4cccc(c43)[C@@H]2C1 | 120% (inactive) | 0.917 (inactive) | 0.673 | 8120 | 8850 | -0.34 (inactive) | – |
| CNCCc1cnc[nH]1 | 101% (inactive) | 0.965 (inactive) | 0.943 | 9430 | 9770 | 0.115 (inactive) | – |
| CC(C(=O)OC1CC2CCC(C1)N2C)c1ccc(Br)cc1 (centres undefined) | 87.5% (inactive) | 0.964 (inactive) | 0.964 | 8760 | 9090 | -0.795 (inactive) | – |
| OC12C3C4CC5C6C4C1C6C(C53)N2CCc1cccc(F)c1 (centres undefined) | 98.4% (inactive) | 0.838 (inactive) | 1.86 | 7940 | 9480 | 0.295 (inactive) | – |
| CC[N+](CC)(CCCNC1=CC(=O)C(NCCC[N+](CC)(CC)Cc2ccccc2)=CC1=O)Cc1ccccc1 | 81.3% (inactive) | 0.951 (inactive) | 0.768 | 8950 | 9410 | -0.46 (inactive) | – |
| CCOC(=O)c1ncn2c1CN(C)C(=O)c1cc(N=[N+]=[N-])ccc1-2 | 97.3% (inactive) | 0.891 (inactive) | 1.09 | 7930 | 8900 | 0.06 (inactive) | – |
| CN(C(=O)Cc1ccccc1)C(CN1CCCC1)c1ccccc1 (centres undefined) | 116% (inactive) | 0.952 (inactive) | 0.864 | 8670 | 9110 | 0.03 (inactive) | – |
| CN1[C@@H]2CC[C@H]1CC(OC(=O)N1Cc3ccccc3NC1=O)C2 (some centres undefined) | 119% (inactive) | 0.979 (inactive) | 1.11 | 8310 | 8490 | 0.365 (inactive) | – |
| Clc1ccc(C2=CCCC3CCC2N3)cn1 (centres undefined) | 101% (inactive) | 0.907 (inactive) | 0.911 | 9190 | 10100 | 0.365 (inactive) | – |

| SMILES | remaining activity [1] | fold change [2, 4] | fold change [2, 5] | cell count [2, 6] | cell count [2, 7] | z-score [3] | fold change ([2]; stronger effect = lower value) |
| --- | --- | --- | --- | --- | --- | --- | --- |
| C[C@@H]1O[C@@H](O[C@@H]2C[C@@H](O)[C@]3(CO)[C@H]4[C@H](O)C[C@]5(C)[C@@H](C6=CC(=O)OC6)CC[C@]5(O)[C@@H]4CC[C@]3(O)C2)[C@H](O)[C@H](O)[C@H]1O | 107% (inactive) | 0.807 (inactive) | 1.91 | 346 | 430 | -0.765 (inactive) | – |
| CC(=O)N1CC[N+](C)(C)CC1 | 90.4% (inactive) | 0.94 (inactive) | 0.788 | 9100 | 9680 | 0.25 (inactive) | – |
| Cc1ccc2c(c1)C1(CCN(CCc3nc(-c4ccccc4)oc3C)CC1)OC(=O)N2 | 95% (inactive) | 0.966 (inactive) | 1.87 | 5420 | 5610 | -0.635 (inactive) | – |
| CCCN[C@@H]1CCc2c(OC)cccc2[C@@H]1C | 99.1% (inactive) | 0.939 (inactive) | 1.14 | 8780 | 9360 | 0.12 (inactive) | – |
| OC(Cc1ccncc1)C(Cl)(Cl)Cl (centres undefined) | 118% (inactive) | 0.921 (inactive) | 0.736 | 9270 | 10100 | -0.53 (inactive) | – |
| COc1cc2c(cc1O)C(CCc1ccc(Cl)cc1)N(C)CC2 (centres undefined) | 109% (inactive) | 0.951 (inactive) | 1.1 | 7110 | 7480 | -0.615 (inactive) | – |
| O[C@H]1[C@H](O)[C@@H](O)CN2CC[C@H](O)[C@H]12 | 107% (inactive) | – | 1.02 and 1.4 | 4910 and 9170 | 5610 and 10000 | 0.34 (inactive) | 0.875 (inactive) and 0.917 (inactive) |
| C=C(C)[C@@H]1CCC(C)=C[C@H]1c1c(OC)cc(C)cc1OC | 106% (inactive) | 0.943 (inactive) and 0.926 (inactive) | 0.715 and 0.958 | 5230 and 8980 | 5540 and 9700 | -0.105 (inactive) | – |
| O=C(O)Cc1cccnc1C(=O)O | 108% (inactive) | 0.98 (inactive) | 0.669 | 8790 | 8970 | 0.32 (inactive) | – |
| NC=Nc1ccc2[nH]c3c(c2c1)C[C@@]1(O)C2Cc4ccc(O)c5c4[C@@]1(CCN2CC1CC1)[C@H]3O5 | 121% (inactive) | – | 1.22 | 9860 | 10100 | -0.38 (inactive) | 0.975 (inactive) |
| CCc1cccc(CC)c1NC1=NCCN1 | 115% (inactive) | 0.952 (inactive) | 1.79 | 8430 | 8850 | -0.02 (inactive) | – |
| O=C(O)CCC(CP(=O)(O)O)C(=O)O (centres undefined) | 113% (inactive) | 0.917 (inactive) | 0.521 | 9040 | 9860 | -0.22 (inactive) | – |
| CN(C(=O)Cc1ccc(Cl)c(Cl)c1)[C@H](CN1CCCC1)c1ccccc1 | 98.2% (inactive) | 0.987 (inactive) | 0.762 | 7540 | 7640 | -0.625 (inactive) | – |
| Cc1nc(N)sc1CCN | 88.4% (inactive) | 0.919 (inactive) | 1.01 | 8020 | 8730 | 0.195 (inactive) | – |
| CCOc1cncc(/C=C/CCNC)c1 | 108% (inactive) | 0.967 (inactive) | 1.27 | 8770 | 9060 | -0.075 (inactive) | – |
| CC(C)CC(N)C1(c2ccc(Cl)cc2)CCC1 (centres undefined) | 120% (inactive) | – | 1.15 | 7820 | 7770 | -0.615 (inactive) | 1.01 (inactive) |
| CC(=O)[C@H]1CC[C@H]2[C@@H]3CCC4C[C@](C)(O)CC[C@]4(C)[C@H]3CC[C@]12C (some centres undefined) | 103% (inactive) | – | 1.5 | 8730 | 9490 | -0.285 (inactive) | 0.92 (inactive) |
| CCCCC1(C2CCCC2)Cc2cc(OCCCC(=O)O)c(Cl)c(Cl)c2C1=O (centres undefined) | 98.2% (inactive) | 0.969 (inactive) | 0.91 | 7490 | 7730 | 3.13 (active) | – |
| Oc1ccc2c3c1O[C@H]1c4c(c5ccccc5n4Cc4ccccc4)C[C@@]4(O)C(C2)N(CC2CC2)CC[C@]314 | 94.5% (inactive) | – | 1.27 | 2600 | 2780 | -1.2 (inactive) | 0.935 (inactive) |
